Experimental data published in PubChem BioAssay AID1745857 (National Center for Advancing Translational Sciences (NCATS), 2022).
Out of some 120,000 compounds screened, about 370 (0.31%) were called active. A call without a number means that no potency is given here. Another 4% or so got no clear call; they are omitted. Calls come from the whole dose curve. Many of the other results were omitted from the sample, so actives are more common in it than they were.

assay: Primary qHTS Assay for Foot and Mouth Disease Virus Antivirals against NCGC Sytravon and CBC Compound Libraries: Renilla Luciferase Signal; settings: FMDV replicon cells; series mostly up to 57.5 µM; note: nearly all actives have a fitted effect of over 55% in size
Potency is the fitted concentration of half-maximal effect.

Row | Structure (SMILES) | Potency | activity change, negative = inhibition
1 | CCC(Sc1nc2ncccc2[nH]1)C(=O)Nc1ccc(C)c(Cl)c1 (configuration not stated) | inactive | 
2 | Cc1ncsc1C(=O)NCc1ccc(N2CCCCCC2)nc1 | 12.6 µM (active) | 
3 | Cc1sc2nc(SCc3ccc(Cl)cc3)n(CCCN3CCOCC3)c(=O)c2c1C | inactive | 
4 | COc1ccc(CNc2oc(-c3ccc(C)cc3)nc2C#N)cc1 | inactive | 
5 | COc1cc(CNC(=O)C(C)Oc2ccccc2)ccn1 (configuration not stated) | inactive | 
6 | CC(Sc1ccc2c(c1)OCCCO2)C(=O)O (configuration not stated) | inactive | 
7 | COc1cc(C(=O)Oc2c(C)cccc2C)cc(Cl)c1OC(C)C |  | -5.15% [at 1.06 µM] (inactive)
8 | CCCn1nc(C(=O)Nc2ncc(Cc3ccc(F)cc3)s2)ccc1=O | 25.1 µM (active) | 
9 | CCNc1c(NS(=O)(=O)c2ccc3c(c2)oc(=O)n3C)c(=O)oc2ccccc12 | inactive | 
10 | CCc1cccc(-n2nnc(-c3nsc(NC(=O)c4ccc(C)cc4)n3)c2C)c1 | inactive | 
11 | COc1ccc(Cl)cc1NC(=O)COC(=O)c1nn(C)c(=O)c2ccccc12 | inactive | 
12 | Cc1csc(/C(C#N)=C\NC2CC(C)(C)NC(C)(C)C2)n1 | inactive | 
13 | NCCOc1ccc(C(F)(F)F)cc1 | inactive | 
14 | O=C(NCc1ccc2c(c1)CCN2C(=O)c1ccccc1)Nc1cc(F)ccc1F | 8.91 µM (active) | 
15 | Cc1ccc(CNC(=O)c2scnc2C)cn1 | inactive | 
16 | COCCn1c(C)cc(C(=O)CSc2nnc(-c3ccccc3OC)n2-c2ccc(Cl)cc2)c1C |  | -11.3% [at 1.06 µM] (inactive)
17 | Cc1cc(C(C)(C)C)cc(C)c1CCNC(=O)c1ccc(NC(=O)CC#N)cc1 |  | -11.7% [at 1.06 µM] (inactive)
18 | COc1ccc(-c2c(C)c3ccc(O)c(C)c3oc2=O)cc1 | inactive | 
19 | Cc1ccc(S(C)(=O)=O)cc1NCc1ccccc1F | inactive | 

Row | Structure (SMILES) | Potency | activity change, negative = inhibition
20 | O=C(Cc1ccccc1Cl)N1CCN(c2ncnc3nc[nH]c23)CC1 | inactive | 
21 | CC(C)Cn1c(=O)c2ccccc2n2c(SCC(=O)Nc3ccc(F)cc3F)nnc12 | inactive | 
22 | Cc1ccnc(NC(=O)CCc2ncc(-c3ccc(F)cc3F)o2)c1 | inactive | 
23 | CCN1C(=O)c2ccccc2S(=O)c2ccc(C(=O)NCc3ccc(F)cc3)cc21 (configuration not stated) | inactive | 
24 | CC(C)OCc1ccccc1CNC(=O)c1nccnc1N | inactive | 
25 | CCc1ccc(/C=C(\C#N)C(=O)NC2CC2)s1 | inactive | 
26 | O=C(Nc1ccc2oc(-c3cccc(Br)c3)nc2c1)c1cccs1 | inactive | 
27 | Cc1ccc(C)c(N2CCN(C(=O)C3CCC(CNS(=O)(=O)c4cccs4)CC3)CC2)c1 (configuration not stated) | 31.6 µM (active) | 
28 | CC1CCc2sc(N)c(C#N)c2C1 (configuration not stated) | inactive | 
29 | Cc1nc2cc(NC(C(=O)Nc3ccc(F)cc3)c3ccccc3)ccc2o1 (configuration not stated) | inactive | 
30 | O=C(CC(=O)c1ccc(F)cc1)c1ccc(F)cc1 | inactive | 
31 | COc1ccc(OC)c(C2c3c(n[nH]c3C)Nc3[nH]c(=O)[nH]c(=O)c32)c1 (configuration not stated) | inactive | 
32 | COc1ccc(-c2c(C)oc3cc(OC)ccc3c2=O)cc1 | inactive | 
33 | Cc1cnc(NC(=O)c2nc(C)n(-c3ccc(F)cc3)n2)s1 | inactive | 
34 | CCOc1ccc(NC(=O)CCc2ncc(-c3ccccc3F)o2)cc1 | inactive | 
35 | CC(=O)Nc1ccc2oc(-c3cncc(Br)c3)nc2c1 | inactive | 
36 | Cc1ccccc1Cn1nc(C)c(NC(=O)c2cc(-c3ccc(F)cc3)on2)c1C | inactive | 
37 | CNC/C=C/COc1ccc(C)c(C)c1 | inactive | 
